Inconclusive results are not listed. Activity calls are given as the source filed them. Unless noted, calls come from the whole dose curve.
Columns and labels:
[1] = Nuclear factor erythroid 2-related factor 2/antioxidant responsive element (Nrf2/ARE) small molecule agonists: qHTS cell viability counter screen in human keratinocytes (AID 1919968; active = well fitted curve in the direction sought with a large enough effect in the repeat runs; an effect the other way counts as inactive or inconclusive; note: nearly all actives have a fitted effect of over 55% in size; note: potency is the fitted concentration of half-maximal effect)
Summary of the method: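 KeratinoSens HaCaT cells, 1,500/well, preincubated 5 h, then exposed to compounds in DMSO for 23 h at 37 C/5% CO2. Viability read as CellTiter-Fluor fluorescence after 1 h, in the same wells as the ARE-luciferase read.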

[2] = Nuclear factor erythroid 2-related factor 2/antioxidant responsive element (Nrf2/ARE) small molecule agonists: luciferase reporter gene qHTS assay in human keratinocytes (AID 1919969); note: nearly all actives have a fitted effect of over 35% in size; note: potency is the fitted concentration of half-maximal effect
[3] = target: Gonadotropin-releasing hormone receptor (Homo sapiens) (UniProt P30968); assay: Human gonadotropin-releasing hormone receptor (GnRHR) small molecule agonists, calcium flux assay in GnRHR-HEK293 cells (AID 1920063); note: nearly all actives have a fitted effect of over 35% in size
Chain of Gonadotropin-releasing hormone receptor (Homo sapiens) (P30968 whole entry, looked up): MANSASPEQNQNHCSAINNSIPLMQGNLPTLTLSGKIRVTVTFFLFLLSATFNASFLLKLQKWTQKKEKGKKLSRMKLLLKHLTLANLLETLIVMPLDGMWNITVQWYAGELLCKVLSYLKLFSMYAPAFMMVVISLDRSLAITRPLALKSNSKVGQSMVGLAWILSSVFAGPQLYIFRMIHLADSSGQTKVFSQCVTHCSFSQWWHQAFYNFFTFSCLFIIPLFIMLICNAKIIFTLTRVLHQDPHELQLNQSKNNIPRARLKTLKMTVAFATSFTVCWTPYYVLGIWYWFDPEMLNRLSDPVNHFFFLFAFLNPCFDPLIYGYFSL
Summary of the method: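 HEK293 cells stably expressing human GnRHR were dye-loaded for 1 h at 37 C. Compound was added in agonist mode and fluorescence (Ex/Em 480/540) recorded kinetically for 3 min. Fifteen concentrations, triplicates.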

[4] = target: KiSS-1 receptor (Homo sapiens) (UniProt Q969F8); assay: Human kisspeptin (KISS1R) small molecule agonists, calcium flux assay in KISS1R-HEK293 cells (AID 1920064; active = well fitted curve in the direction sought with a large enough effect in the repeat runs; an effect the other way counts as inactive or inconclusive)
Chain of KiSS-1 receptor (Homo sapiens) (Q969F8 whole entry, looked up): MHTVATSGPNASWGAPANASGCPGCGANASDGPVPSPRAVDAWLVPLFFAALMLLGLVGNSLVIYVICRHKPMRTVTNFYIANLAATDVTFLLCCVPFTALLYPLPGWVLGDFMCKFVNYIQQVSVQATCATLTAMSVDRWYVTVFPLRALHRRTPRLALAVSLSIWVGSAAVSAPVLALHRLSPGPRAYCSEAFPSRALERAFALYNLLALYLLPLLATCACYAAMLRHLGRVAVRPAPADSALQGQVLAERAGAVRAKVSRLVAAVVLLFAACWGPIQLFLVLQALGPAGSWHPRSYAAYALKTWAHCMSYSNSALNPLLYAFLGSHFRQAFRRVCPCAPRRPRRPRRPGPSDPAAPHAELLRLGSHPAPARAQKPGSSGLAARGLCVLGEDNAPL
Summary of the method: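 HEK293 cells stably expressing human KISS1R were loaded with calcium dye for 1 h at 37 C, then given compound; fluorescence (Ex/Em 480/540) was read kinetically for 3 min. Fifteen concentrations, triplicate.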

[5] = G protein-coupled receptor (GPCR) small molecule agonists, calcium flux assay: HEK293 wild type cell line counter screen (AID 1920065); note: potency is the fitted concentration of half-maximal effect
Summary of the method: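 Wild-type HEK293 cells plated 18 h, loaded with calcium dye 1 h at 37 C, then compounds added in agonist mode (ATP as positive control). Kinetic fluorescence Ex/Em 480/540 recorded 3 min at 1 sec intervals; 15 concentrations, triplicate.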

[6] = p53 small molecule agonists, cell-based qHTS assay with human liver microsomes: qHTS cell viability counter screen (AID 1963579); note: nearly all actives have a fitted effect of over 45% in size; note: potency is the fitted concentration of half-maximal effect
Summary of the method: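 In this multiplexed counter screen, the reporter plates were subsequently treated with CellTiter-Glo so that cell viability, reflected by luminescence, could be recorded for p53RE-bla cells dosed 16 h with compounds under microsomal activation (HLM and NADPH).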

[7] = target: 5-hydroxytryptamine receptor 2A (Homo sapiens) (UniProt P28223); assay: 5-hydroxytryptamine receptor 2A (HTR2A) small molecule agonists, cell-based qHTS assay (AID 1963587); note: nearly all actives have a fitted effect of over 30% in size
Chain of 5-hydroxytryptamine receptor 2A (Homo sapiens) (P28223 whole entry, looked up): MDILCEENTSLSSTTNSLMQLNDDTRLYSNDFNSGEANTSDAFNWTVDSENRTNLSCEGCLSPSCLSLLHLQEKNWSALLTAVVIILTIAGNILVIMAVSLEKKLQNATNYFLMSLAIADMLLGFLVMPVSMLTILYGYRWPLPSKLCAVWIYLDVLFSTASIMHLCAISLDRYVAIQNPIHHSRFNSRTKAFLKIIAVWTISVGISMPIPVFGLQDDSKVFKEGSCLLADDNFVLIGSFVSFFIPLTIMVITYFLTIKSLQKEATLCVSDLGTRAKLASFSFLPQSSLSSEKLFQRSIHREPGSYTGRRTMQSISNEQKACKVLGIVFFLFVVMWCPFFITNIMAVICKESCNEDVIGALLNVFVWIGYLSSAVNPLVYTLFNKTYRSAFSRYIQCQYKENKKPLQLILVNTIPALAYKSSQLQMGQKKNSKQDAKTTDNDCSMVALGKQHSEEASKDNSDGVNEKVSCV
Summary of the method: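 Kinetic calcium-flux fluorescence (2 min, 1 sec intervals) after compound addition in agonist mode. HTR2A-CHO cells were cultured 18 h, then dye-loaded 1 h at 37 C.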

[8] = target: Muscarinic acetylcholine receptor M1 (Homo sapiens) (UniProt P11229); assay: Cholinergic receptor muscarinic 1 (CHRM1) small molecule antagonists, cell-based qHTS assay (AID 1963588); note: nearly all actives have a fitted effect of over 40% in size; note: potency is the fitted concentration of half-maximal effect
Chain of Muscarinic acetylcholine receptor M1 (Homo sapiens) (P11229 whole entry, looked up): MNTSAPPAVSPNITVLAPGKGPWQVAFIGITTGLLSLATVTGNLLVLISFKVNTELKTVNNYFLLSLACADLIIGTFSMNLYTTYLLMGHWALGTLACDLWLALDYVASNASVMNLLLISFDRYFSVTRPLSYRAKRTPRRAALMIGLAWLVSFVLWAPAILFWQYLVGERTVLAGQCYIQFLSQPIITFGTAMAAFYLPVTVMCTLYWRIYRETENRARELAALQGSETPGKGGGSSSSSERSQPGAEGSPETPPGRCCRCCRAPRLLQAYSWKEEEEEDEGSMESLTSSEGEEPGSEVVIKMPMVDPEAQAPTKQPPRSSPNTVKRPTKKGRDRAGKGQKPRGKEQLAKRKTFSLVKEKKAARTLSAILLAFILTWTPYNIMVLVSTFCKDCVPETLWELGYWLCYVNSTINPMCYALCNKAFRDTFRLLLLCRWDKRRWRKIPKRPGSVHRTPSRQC
Summary of the method: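 CHRM1-CHO calcium-flux assay, antagonist mode. Cells were seeded 18 h, dye-loaded 1 h at 37 C and given compound for 5 min at RT, then acetylcholine was added at 50nM. FDSS fluorescence was read 3 min; 15 concentrations, three runs.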

[9] = target: Muscarinic acetylcholine receptor M1 (Homo sapiens) (UniProt P11229); assay: Cholinergic receptor muscarinic 1 (CHRM1) small molecule agonists, cell-based qHTS assay (AID 1963589); note: nearly all actives have a fitted effect of over 35% in size
Summary of the method: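 CHO cells stably expressing human CHRM1 were loaded with calcium dye for 1 h at 37 C, then compound was added in agonist mode. Intracellular calcium fluorescence was followed kinetically at 1 s intervals. Fifteen concentrations were tested in three independent runs.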

[10] = target: D(2) dopamine receptor (Homo sapiens) (UniProt P14416); assay: Dopamine D2 receptor (DRD2) small molecule agonists, cell-based qHTS assay (AID 1963594); note: nearly all actives have a fitted effect of over 35% in size
Chain of D(2) dopamine receptor (Homo sapiens) (P14416 whole entry, looked up): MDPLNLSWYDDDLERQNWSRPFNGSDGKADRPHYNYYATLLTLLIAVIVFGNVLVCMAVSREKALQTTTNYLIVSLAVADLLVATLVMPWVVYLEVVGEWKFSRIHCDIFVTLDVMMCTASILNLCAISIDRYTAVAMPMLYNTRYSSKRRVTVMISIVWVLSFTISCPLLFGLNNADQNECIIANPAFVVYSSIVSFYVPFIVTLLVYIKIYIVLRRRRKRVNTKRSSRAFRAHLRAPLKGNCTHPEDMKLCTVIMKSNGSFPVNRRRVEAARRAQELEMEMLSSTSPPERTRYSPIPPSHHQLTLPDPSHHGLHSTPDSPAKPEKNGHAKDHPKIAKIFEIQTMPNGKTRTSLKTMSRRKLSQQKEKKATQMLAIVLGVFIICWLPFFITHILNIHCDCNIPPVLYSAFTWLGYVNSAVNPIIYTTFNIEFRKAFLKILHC
Summary of the method: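 cAMP accumulation in DRD2-HEK293 cells measured by HTRF after 1 h detection; compounds added 10 min before NKH477 (200nM […]) forskolin-analogue stimulation, 30 min at room temperature, with Ro20-1724 present at 0.1 mM final.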

[11] = target: D(2) dopamine receptor (Homo sapiens) (UniProt P14416); assay: Dopamine D2 receptor (DRD2) small molecule antagonists, cell-based qHTS assay (AID 1963595; active = well fitted inhibition curve with a large enough effect in the signal ratio in the repeat runs, with a control signal flat; the % refers to the signal ratio)
Summary of the method: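 Antagonist mode in DRD2-HEK293 cells: after compound addition with 0.1 mM Ro20-1724, cells received quinpirole (12 nM) and NKH477 (200 nM) for 30 min at room temperature; HTRF cAMP read after 1 h detection.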

[12] = p53 small molecule agonists, cell-based qHTS assay with rat liver microsomes: qHTS cell viability counter screen (AID 1963580); note: nearly all actives have a fitted effect of over 45% in size
Summary of the method: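 Intracellular ATP, by CellTiter-Glo luminescence, defines viability. HCT-116 p53RE-bla cells, 4,000 per well, were compound-treated in the presence of rat liver microsomes and NADPH for 16 h at 37 C.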

[13] = target: 5-hydroxytryptamine receptor 2A (Homo sapiens) (UniProt P28223); assay: 5-hydroxytryptamine receptor 2A (HTR2A) small molecule antagonists, cell-based qHTS assay (AID 1963586); note: nearly all actives have a fitted effect of over 45% in size
Summary of the method: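 Antagonist-mode intracellular calcium assay: DOI (4 nM) added after 5 min compound pre-incubation at room temperature to dye-loaded HTR2A-CHO cells. Fluorescence followed for 3 min, sampled every second.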

[14] = cAMP Responsive Elements (CRE) small molecule agonists, cell-based qHTS assay (AID 1963590)
Summary of the method: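 CRE-bla HEK 293T cells, 2,000/well in DMEM with 10% dialyzed FBS and 25 mM HEPES, pre-incubated 18 h at 37 C, then exposed to compound 3 h at 37 C. Beta-lactamase reporter read with LiveBLAzer B/G FRET substrate after 2 h at room temperature.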

[15] = p53 small molecule agonists, cell-based qHTS assay: qHTS cell viability counter screen (AID 1963581); note: nearly all actives have a fitted effect of over 45% in size
Summary of the method: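 p53RE-bla HCT-116 cells, compounds added 5 h after plating and incubated 16 h at 37 C. Cytotoxicity measured in the same wells as intracellular ATP by CellTiter-Glo luminescence after 30 min at room temperature.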

[16] = cAMP Responsive Elements (CRE) small molecule antagonists, cell-based qHTS assay (AID 1963591; active = well fitted inhibition curve with a large enough effect in the signal ratio in the repeat runs, not every such curve was filed as active; the % refers to the signal ratio)
Summary of the method: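 CRE-bla HEK293T cells plated 18 h, then given compound plus NKH477 at 0.25 uM final for 3 h at 37C. Beta-lactamase reporter read with LiveBLAzer B/G FRET substrate after 2 h at room temperature.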

[17] = target: Beta-2 adrenergic receptor (Homo sapiens) (UniProt P07550); assay: Adrenergic beta2 receptor (ADRB2) small molecule antagonists, cell-based qHTS assay (AID 1963592); note: series mostly up to about 92 µM; nearly all actives have a fitted effect of over 50% in size
Chain of Beta-2 adrenergic receptor (Homo sapiens) (P07550 whole entry, looked up): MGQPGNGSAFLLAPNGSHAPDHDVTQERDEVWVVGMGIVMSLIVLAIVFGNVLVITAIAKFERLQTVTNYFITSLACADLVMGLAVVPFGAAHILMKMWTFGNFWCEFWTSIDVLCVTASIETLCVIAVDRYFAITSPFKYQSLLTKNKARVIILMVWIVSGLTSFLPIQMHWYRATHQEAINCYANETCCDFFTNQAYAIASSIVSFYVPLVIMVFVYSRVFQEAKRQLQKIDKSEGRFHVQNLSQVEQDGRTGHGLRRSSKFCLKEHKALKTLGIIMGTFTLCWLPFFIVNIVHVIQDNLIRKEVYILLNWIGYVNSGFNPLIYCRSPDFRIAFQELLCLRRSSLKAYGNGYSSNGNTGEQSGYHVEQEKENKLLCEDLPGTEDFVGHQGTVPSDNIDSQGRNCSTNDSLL
Summary of the method: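 Cells (CHO, stable ADRB2 overexpression) incubated 18-20hr at 37C; compounds added from DMSO; agonist mix (1nM isoproterenol, 100uM IBMX, 25uM Ro-20-1724) added; 0.5hr RT; d2-cAMP and anti-cAMP-cryptate added; 1hr RT; 665/615 nm read.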

[18] = target: Beta-2 adrenergic receptor (Homo sapiens) (UniProt P07550); assay: Adrenergic beta2 receptor (ADRB2) small molecule agonists, cell-based qHTS assay (AID 1963593);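 note: CHO cells stably overexpressing human ADRB2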
Summary of the method: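 CHO cells stably over-expressing ADRB2 were plated overnight at 37C, then dosed with compounds plus a stimulation mix containing 100uM IBMX and 25uM Ro-20-1724 for 0.5hr at room temperature. cAMP was measured by HTRF competition, 1hr.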

Measured: Potency

O=[N+]([O-])c1cc(C(F)(F)F)c(Cl)c([N+](=O)[O-])c1Nc1ncc(C(F)(F)F)cc1Cl
inactive: [3] | [4] | [7] | [9] | [10] | [11]
active: [1] 9.69 µM | [2] 6.11 µM | [5] 1.23 µM | [6] 45.8 µM | [8] 472 nM

O=Cc1ccc2c(c1)OCO2
inactive: [1] | [2] | [3] | [4] | [5] | [6] | [12] | [13] | [7] | [8] | [9] | [14] | [10] | [11]

CN1C(=S)CN=C(c2ccccc2)c2cc(Cl)ccc21
inactive: [1] | [2] | [3] | [4] | [5] | [6] | [15] | [13] | [7] | [8] | [9] | [14] | [16] | [17] | [18] | [10] | [11]

CCC1CCC(=O)O1 (configuration not stated)
inactive: [1] | [2] | [3] | [4] | [5] | [6] | [12] | [13] | [7] | [8] | [9] | [16] | [18] | [10] | [11]

O=[N+]([O-])c1cc(Cl)c(Cl)cc1Cl
inactive: [1] | [2] | [3] | [4] | [5] | [6] | [12] | [13] | [8] | [9] | [14] | [17] | [11]

COP(=S)(Oc1cc(Cl)c(Br)cc1Cl)c1ccccc1 (configuration not stated)
inactive: [1] | [3] | [4] | [5] | [6] | [15] | [13] | [7] | [8] | [9] | [16] | [17] | [18] | [10] | [11]
active: [2] 48.6 µM

CCC1(c2cccc(O)c2)CCCCN(C)C1 (configuration not stated)
inactive: [1] | [2] | [3] | [4] | [5] | [6] | [15] | [7] | [8] | [9] | [14] | [16] | [17] | [18] | [10] | [11]

CCC1(CC)C(=O)NC(=O)NC1=O
inactive: [1] | [2] | [3] | [4] | [5] | [6] | [12] | [13] | [7] | [8] | [9] | [14] | [16] | [17] | [10]

Source: PubChem BioAssay (Tox21)
